According to the supplement of paper PMC6555819:

Tested on: VDR:RXRa (NR concentration 270 nM, RXRa partner concentration 90 nM)
Experiment: PBM binding z-score (relative to random genomic background probes); higher = stronger binding; sequences stand for … in GC…GCGATTGACAGCGTAGAATGAAGG
Protocol: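 Protein-binding microarray (Agilent 4x180K custom design, double-stranded 60-nt probes: 5' GC cap, 34-nt variable region, 24-nt constant primer region; full probe sequence given). Purified or IVT nuclear receptor:RXRα heterodimers (3:1 NR:RXRα, mostly 270:90 nM) or homodimers were incubated for 1 h in PBS with 2% milk and no ligand, then detected with Alexa488 antibodies. Fluorescence from o1-orientation probes (~5 replicates averaged) was converted to z-scores against 500 random hg19 background probes. Variable regions are seed direct-repeat (DR0–DR5) sites, all their single-nucleotide variants and half-site ablations.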

Sequence | PBM binding z-score
TCGAGTAGGTTAGGGGCGTTCAGAATGGCGTCGA | 0.157
CCTAGTTGGTCACGAGGTCACACACCGGATATGA | 4.77
ATCTCTAGGCAAAAGTTCAGTGAATCCCGAGGAT | 0.715
TCCATTAGTTGAAGGGCAACCGACGAGTCCGTTT | 1.02
CCTACTTGGCCACGAAAGGTCATTGATTCAGTGA | 4.14
CAAACTAGGTCACCGGAAGGTAAAAGTCCGCATG | 2.84
TGAATGAGGTTATAAGATCATGGAACGTTGCAAA | 1.44
CTACCAAGGTGAACAAGGTCGCTGATTACTATTC | 5.5
AGAATGAGCTTATACGTAGATCAGGGAAGAAAGT | -0.451
TCTCGGAGGAAACGAAGGTCAGAGCTTTCCAGAG | 0.66
GCTAGTTGGTCAGTAAAAGGACACACACCGGTCG | -0.213
GCTCGGAGGACAAGGTCAGAGCTTTGTCCGTAGA | 1.34
ATCGAAATGTCGACGAGGTGAGTATACACCGTTT | 0.509
TCGAGTAGGTTACCAATAGGGCATTCAGCTTTCT | 0.152
ACTGGTTGGTCAGCTGAGGTCACACACAATTCGG | 4.57
CAAACTAGGTAAAAGGTCAAAGTCGAGCCAACCA | 4.86
AGAATGAGGTTAAGATGAGGGAAACAGAATACAT | 1.43
TAGCCTAGGTCATCGGGCCAGTATAGTACGCATC | 2.24
GATACAGGGTCAAGGCCCGAGTACGCGTATTGAT | 4.28
TCTAGCAGGACAGAGGGTCACTCAAGAGGTACGG | 1.39

Sequence | PBM binding z-score
CGAACTAGGTCATTGACTGGACAGTGAATAGTAA | 1.68
TCTAGTTGGTCACGGAAGTCACACACGACGGGTA | 0.891
TCATATAGGTAATACAGCTGAAAGTCGGCATCTA | 0.891
GGAACGAAGGCATTCGAGTTGATAGCATGGCGAT | -0.337
TCATATAGGTAAACAGGTAAAAGTCCGTAAGTTA | 1.29
AGAATGAGGTTTCCAAAGATCAGGGAAACGCTTG | -0.555
CCTAGTTGGTCAGGATGTCACACACCGGATATGA | 0.176
ATACCAAAGTGATCGTGAGGTCGTTGATACTAAC | 2.02
TCTGCTAGGTCAGCGATGGTCAGCTAATCTGCTA | 0.126
GCAGACAGGTGAAACGCAGGTAACACAGGGTGGC | -0.439
CCTCGGAGGACCACAGGAGGTCAGAGCTGCCAGA | 1.43
ATATGTAGGTTAAGGGTCATTCAAGTTGGTTCGC | 5.82
GCTTACGGGTCAAACGTTATAGCATGAATAGAAT | 3.74
ATCGAAAGGTCGACGAGGTGAGTACACACCGTTT | 5.59
CCTACTGGGCCATCAGGCCATTGATATCAACGTT | -0.292
TCTAGTTGGTCAGAGGTCACACACTCGAAATGCG | 4.95
GATACAGGGTCAGCTAGAGTCCAGAGTATGGAAA | 4.13
CTACCAAGGTGAACAAGGTCGTTGAGTACTATTC | 6.19
AGAATCAGGTTATTAAGATCAGGGAATTGCGGTC | 1.08
TCTCTGAGGACACGAAAGGTCAGAGCTCGACATC | 3.54
